{"source": "PubChem BioAssay (NCATS)", "note": "Records with an inconclusive call do not appear. Active and inactive are the calls of the source. Calls come from the whole dose curve; as a rule, active = well fitted cell-killing curve with a large enough effect; inconclusive = small, poorly fitted or top-dose-only effect, or effect the other way; inactive = no such curve, though single readings can be large or run the other way. Potency is the fitted concentration of half-maximal effect."}
{"test": "Quantitative High-Throughput drug screen in 47 multiple myeloma cell lines against the NCATS MIPE library collection: KMS28PE_JCRB cell viability assay (AID 1918983); note: nearly all actives have a fitted effect of over 35% in size", "conditions": "KMS28PE multiple myeloma viability, CellTiter-Glo ATP, 48 h; series mostly up to 45.8 µM", "procedure,_shortened": "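Viability after 48 h drug exposure was measured as ATP-dependent luminescence. Cells, 500 per well, sat at 37 °C under 5% CO2; DMSO wells set 100%, media-only wells 0%.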"}
{"compound": "CC[C@H](CC#N)OC(=O)N[C@@H](C)c1cccc(NC(=O)Nc2ccc(-c3cnco3)c(OC)c2)c1", "Potency": "1.18 µM (active)"}
{"compound": "Cc1ccccc1C(=O)c1ccc(Nc2ccc(Br)cc2N)cc1Cl", "Potency": "14.8 µM (active)"}
{"compound": "CCN1CCC(n2cc(CNc3cc(Cl)c4ncc(C#N)c(Nc5ccc(F)c(Cl)c5)c4c3)nn2)CC1", "Potency": "7.43 µM (active)"}
{"compound": "O=C1CN2Cc3c(ccc(Cl)c3Cl)N=C2N1", "Potency": "23.5 µM (active)"}
{"compound": "COc1ccc(-c2ccc3ncc4c(c3c2)n(-c2ccc(N3CCNCC3)c(C(F)(F)F)c2)c(=O)n4C)cn1", "Potency": "0.0066 µM (active)"}
{"compound": "CCc1cccc(CC)c1NC(=O)N1Cc2[nH]nc(NC(=O)c3ccc(N4CCN(C)CC4)cc3)c2C1", "Potency": "14.8 µM (active)"}
{"compound": "COc1cc(N2CCN(C)CC2)ccc1Nc1nc(N)c(C(=O)c2c(Cl)cccc2Cl)s1", "Potency": "14.8 µM (active)"}
{"compound": "C#CCN(C)CC1=Cc2ccccc2Oc2ccccc21", "Potency": "18.7 µM (active)"}
{"compound": "COc1ccc(CCN(C)CCCOc2ccc(S(=O)(=O)c3[nH]c4ccccc4c3C(C)C)cc2)cc1OC", "Potency": "16.6 µM (active)"}
{"compound": "N#Cc1ccc(Oc2ccc3c(c2)COB3O)cc1", "Potency": "inactive"}
{"compound": "CC(C)(O)CC(=O)NCCn1ccc2ncnc(Nc3ccc(Oc4cccc(C(F)(F)F)c4)c(Cl)c3)c21", "Potency": "26.4 µM (active)"}
{"compound": "c1cc(OCCN2CCCCC2)cc(-c2n[nH]c3ccc(-c4ncn[nH]4)cc23)c1", "Potency": "16.6 µM (active)"}
{"compound": "CN[C@@H]1CN(c2ccc3c(=O)c(C(=O)O)cn(-c4nccs4)c3n2)C[C@@H]1OC", "Potency": "18.2 µM (active)"}
{"compound": "CNc1nc(Nc2ccc(C(=O)N3CCOCC3)cc2OC)ncc1Cl", "Potency": "inactive"}
